VDR inh – Inhibitors of the vitamin D receptor (VDR): qHTS | Vitamin D3 receptor (Homo sapiens), P11473 | VDR-SRC2-3 peptide fluorescence polarization, 2 h | Potency, µM, for the others: max response, negative = inhibition, most hits filed as inhibitors | actives 0.93% (n = 400,000); also: potency is read from the fitted curve at half-maximal effect
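After 23 nl compound addition and a short centrifugation, plates sat for 2 hours at ambient temperature; polarization of fluorescence then indicated loss of VDR binding to peptide SRC2-3.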
Mm-Cpn inhibitor – Inhibitors of TCP-1 ring complex (TRiC) of Methanococcus maripaludis (MmCpn): qHTS; purified Mm-Cpn ATPase, ADP Transcreener TR-FRET; Potency, µM (highest dose often 76.9 µM), inactives show top-dose activity, negative = inhibition, actives largely listed as inhibitors; actives 0.031% (n = 330,000); Chaperonin Mm-Cpn (Methanococcus maripaludis); also: potency is read from the fitted curve at half-maximal effect; nearly all actives have a fitted effect of over 80% in size
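Eu-cryptate anti-ADP/ADP-d2 competition gives a ratio inversely related to ADP. Enzyme at 25 nM was pre-exposed to compound for 10 min, then given 10 uM ATP for 30 min, 37°C throughout.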
G9a inh – qHTS Assay for Inhibitors of Histone Lysine Methyltransferase G9a; actives 8.8% (n = 350,000); Potency, µM (top dose mostly 102 µM), inactives show top-dose activity, negative = inhibition, most hits filed as inhibitors; G9a H3K9 monomethylation, AlphaScreen, 2 h; also: potency is read from the fitted curve at half-maximal effect; nearly all actives have a fitted effect of over 75% in size
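Chemiluminescent proximity detection of H3K9 monomethylation, read after 10 min bead incubation in the dark. Reaction: 20 nM G9a, 500 nM biotin-H3K9 peptide, 20 uM SAM cofactor, 2 h, room temperature, following 15 min enzyme-compound preincubation.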
PLK1 PBD block – qHTS for Inhibitors of PLK1-PDB (polo-like kinase 1 - polo-box domain): Primary Screen; AID 720504, 2013; Serine/threonine-protein kinase PLK1 (Homo sapiens), P53350; Potency, µM, for inactives: max response, negative = inhibition, hits mostly inhibitors; actives 2.8% (n = 360,000); Plk1 PBD binding of FITC phosphopeptide, fluorescence polarization; also: potency is read from the fitted curve at half-maximal effect; series mostly up to about 57 µM; nearly all actives have a fitted effect of over 65% in size
Target sequence (P53350 whole entry, looked up, the tested form may be a part): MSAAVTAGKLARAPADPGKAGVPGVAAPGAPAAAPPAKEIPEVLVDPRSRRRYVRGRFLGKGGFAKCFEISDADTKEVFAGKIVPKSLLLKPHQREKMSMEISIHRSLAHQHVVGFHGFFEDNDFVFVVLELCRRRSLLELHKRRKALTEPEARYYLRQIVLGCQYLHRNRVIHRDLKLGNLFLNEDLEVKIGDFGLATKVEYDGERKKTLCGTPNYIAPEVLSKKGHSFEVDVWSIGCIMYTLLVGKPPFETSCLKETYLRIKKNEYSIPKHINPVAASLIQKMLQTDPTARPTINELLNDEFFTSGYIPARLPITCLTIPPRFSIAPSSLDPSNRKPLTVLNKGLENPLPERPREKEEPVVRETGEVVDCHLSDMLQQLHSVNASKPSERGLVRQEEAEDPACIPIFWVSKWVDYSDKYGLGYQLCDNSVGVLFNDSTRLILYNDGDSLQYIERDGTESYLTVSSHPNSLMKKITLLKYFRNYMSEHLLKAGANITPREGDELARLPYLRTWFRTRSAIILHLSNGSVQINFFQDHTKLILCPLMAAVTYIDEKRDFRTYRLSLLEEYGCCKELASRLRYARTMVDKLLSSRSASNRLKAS
CCT chaperon mod – High-Throughput Screening for Modulators of Cytosolic Chaperonin Activity; activity change, % (concentration not given with the values), hits read low; actives 0.3% (n = 360,000); purified chaperonin ATPase assay, HTRF ADP detection, 30 min; in the data active = activity change below about -30%
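Enzyme 40 or 20 nM (batch-dependent) in Tris pH 7.4/KCl/MgCl2/DTT; cpd 76 uM single point; ATP 10 uM; 30 min 37 °C; Transcreener ADP HTRF detection, 30 min RT; ratio 665/615.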
Sfp inh – qHTS Assay for Inhibitors of Bacillus subtilis Sfp phosphopantetheinyl transferase (PPTase). Biochemical Sfp PPTase activity, qHTS. AID 1490, 2009. 4'-phosphopantetheinyl transferase ffp (Bacillus subtilis), Q9F4F7. Potency, µM, inactives show largest response in the series, negative = inhibition, actives largely listed as inhibitors. actives 3.5% (n = 310,000);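 also: the enzyme is Sfp with the accession as filed and its product quenches rhodamine fluorescence; potency is read from the fitted curve at half-maximal effect; 0% = enzyme reaction without inhibitor and -100% = no enzyme wells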
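Fluorescence-quenching assay with 15 nM Sfp, 5 uM rhodamine-CoA and 12.5 uM BHQ-2-labelled ybbR peptide in pH 7.6 Hepes/MgCl2 buffer. Enzyme was pre-incubated with compound for 15 min at room temperature. Rate was taken from the 30-min fluorescence change (525/598 nm).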
Numbers without * were called inactive; ? = inconclusive; / = no result shown; [ ] = another dose, or the depositor's remark. Most compounds without a hit are left out; they make up all but 10% or so of the library. Unless noted, calls follow the shape of the dose curve; as a rule, active = well fitted curve in the direction sought with a large enough effect; inconclusive = small, poorly fitted or top-dose-only effect, or another doubt; inactive = no such curve, though single readings can be large; an effect the other way counts as inactive or inconclusive. Unless noted, % is scaled to controls: 0 for no effect and ±100 for the full control effect.

SMILES	VDR inh	Mm-Cpn inhibitor	G9a inh	PLK1 PBD block	CCT chaperon mod	Sfp inh
COc1ccc(Cl)cc1NC(=O)CSc1nccn1-c1ccc(Cl)cc1	3%	/	-32%[59 µM]	/	/	/
COc1ccc(Nc2nc(N)nc(CN3CCOCC3)n2)cc1	-23%	2%	-1%	?	-7	-19%
CCS(=O)(=O)Nc1cc(-c2nc3cccnc3s2)ccc1C	-4%	-9%	50µM*	-9%	0	-3%
COc1cccc(CNc2ccc3[nH]c(=O)[nH]c3c2)c1OCc1ccc(F)cc1	3%	-6%	?	-9%	-1	-9%
Cc1ccc(-n2c(-c3cc(C)n(C)n3)n[nH]c2=S)cc1	4%	-1%	7.9µM*	-5%	-1	?
Cc1cccc(CNc2ncnc3ccc(-c4cccc(C#N)c4)cc23)c1	0%	/	/	/	/	-14%
Cc1ccccc1CSc1ncc(Cl)c(C(=O)Nc2nc3ccc(F)cc3s2)n1	6%	/	-18%[59 µM]	/	/	/
Cc1nc(CC(=O)Nc2ccc(N(C)C)cc2)cs1	-7%	/	14µM*	/	/	/
CCOC(=O)OCC1OC(c2ccc(C(C)=O)cc2)C=CC1OC(=O)OCC (stereo unspecified)	/	/	/	/	/	14%
COc1cc(/C=N/Nc2nc(=O)[nH]nc2C)cc([N+](=O)[O-])c1O	-25%	-6%	-47%[59 µM]	3%	-1	56µM*
O=C(COc1ccccc1)N1N=C(c2cccnc2)CC1(O)C(F)(F)F (stereo unspecified)	-21%	0%	50µM*	-10%	-2	7%
O=C(c1ccco1)N1CCC2(CC1)CCN(c1ccccn1)CC2	-22%	/	4%[12.7 µM]	/	/	6%
CN(c1ccccc1C(=O)NCc1ccco1)S(C)(=O)=O	-16%	0%	-24%[12.7 µM]	-22%	-1	?
COc1cccc(N2CC(NC(=O)c3cccc(OC)c3OC)CC2=O)c1 (stereo unspecified)	-12%	/	?	/	/	/
O=[N+]([O-])c1cc2c(cc1/C=N/NS(=O)(=O)c1ccc(Br)cc1)OCO2	10%	2%	11µM*	?	-16	-28%
COc1cccc(N/C=C/C(=O)c2ccc(C)cc2)c1	1%	0%	70%	-10%	-1	-4%
N#Cc1ccc(-c2csc(NC(=O)c3ccc(N4C(=O)CCC4=O)cc3)n2)cc1	-6%	32µM*	22%[59 µM]	2%	-1	11%
CCCNC(=S)N1CCC(NC(=O)C2CCCCC2)CC1	?	0%	7%[12.7 µM]	24µM*	-6	7%
O=C(NC1CC1)c1ccc(Cn2c(SCc3ccccc3F)nc3cccnc32)cc1	2%	/	1%[59 µM]	/	/	/
O=C1C(Nc2ccccc2)=C(N2CCCCC2)C(=O)c2ccccc21	?	3%	18%[0.501 µM]	?	3	-1%
Cc1ccc(NC(=O)Cn2c(-c3nonc3N)nc3ccccc32)cc1C	-8%	/	-3%[59 µM]	/	/	/
Cc1cnc(SCCc2ccncc2)nc1C	/	-3%	8.9µM*	/	/	11µM*
COc1ccc(NC(=O)CSc2nncn3c2cc2oc(C)cc23)cc1OC	14%	/	-4%[59 µM]	/	/	/
CCn1c(SCC(=O)O)nnc1-c1ccccc1	5%	1%	11%[59 µM]	0%	-3	0%
CCCn1c2ccccc2c2cnn(CC(=O)N(CCCOC)Cc3ccco3)c(=O)c21	4%	/	-45%[59 µM]	/	/	/
SMILES	VDR inh	Mm-Cpn inhibitor	G9a inh	PLK1 PBD block	CCT chaperon mod	Sfp inh
Cc1ccc(NC(=O)C2CCCN2S(=O)(=O)c2ccc3nc(-c4ccccc4)[nH]c3c2)cc1F (stereo unspecified)	10%	/	-29%[59 µM]	/	/	/
CCOC(=O)c1sc(SCC(=O)Nc2ccc(N(C)C)cc2)nc1N	10%	-6%	11µM*	-2%	-1	-4%
CC1=C(C(=O)OCc2ccccc2)C(c2ccccc2Cl)NC(=O)N1CCCCCC(=O)O (stereo unspecified)	-30%	0%	79µM*	-6%	0	3%
COc1cccc(C(=O)Nc2cc3c(cc2N2CCCC2)n(C)c(=O)n3C)c1	-6%	-5%	45µM*	-2%	1	-5%
CCN(CC)S(=O)(=O)c1cccc(-c2n[nH]c(=S)n2C(C)COC)c1 (stereo unspecified)	20%	2%	10µM*	-11%	0	4%
CN1CCN(C(=S)NC(=O)c2ccc(S(=O)(=O)N3CCOCC3)cc2)CC1	-17%	-1%	?	?	1	45µM*
Cc1ccc2nc(-c3ccc(NC(=S)NC(=O)C(C)C)cc3)sc2c1	-6%	-4%	5%[2.33 µM]	-5%	1	-1%
CN1C(=O)c2ccccc2Sc2ccc(NC(=O)N3CCN(c4ccccc4)CC3)cc21	5%	/	0%[59 µM]	/	/	/
COc1cccc(=O)c2c(C)n(-c3cc(C)cc(C)c3)c(C)c12	-9%	1%	?	-12%	-2	-24%
Fc1cccc(Cc2c(-c3ccccc3)nc3ccc(Br)cn23)c1	/	/	/	-4%	2	/
COc1ccc(N=N/C(=C\O)C(=O)c2cccs2)cc1	-8%	1%	20µM*	-14%	0	-10%
O=C(O)[C@H](Cc1c[nH]c2ccccc12)N1C(=O)C2=CCCC=C2C1=O	-8%	/	/	/	/	0%
COCCCNCCOCCOc1ccc(C)cc1[N+](=O)[O-]	0%	0%	14µM*	0%	-40*	-17%
CC(C)CC(=O)Nc1cccc(-c2nc3ncccc3o2)c1	10%	-1%	16%	-4%	0	14%
Cc1ccc(C(=O)CC(C(=O)O)n2cncn2)cc1 (stereo unspecified)	-13%	-1%	/	-3%	-7	-5%
COC(=O)c1ccc(CSc2nc3ccccc3c(=O)n2-c2ccccc2)o1	-18%	-1%	16µM*	-10%	0	-9%
COC(=O)CN1C(=O)N/C(=C/c2ccc(C)o2)C1=O	-16%	1%	25µM*	-13%	0	22µM*
CCOc1cc(/C=C2/C(=O)N(c3ccccc3)N=C2C)ccc1OC(=O)c1ccco1	?	-2%	?	1.5µM*	-3	?
Cc1cc(C(=O)Nc2ccccc2N2CCOCC2)c(C)o1	8%	0%	56µM*	-2%	2	?
COc1ccc(OC)c(NC(=O)c2c(NCc3ccc(C)o3)sc3c2CCC(C)C3)c1 (stereo unspecified)	-10%	/	11µM*	/	/	/
COc1ccc(NC(=O)N(C2CCCCC2)C(C)c2cccnc2)c(OC)c1 (stereo unspecified)	10%	-1%	-9%[59 µM]	-2%	0	10%
